According to PubChem BioAssay (EPA / NIEHS):
Values joined by “and” are separate entries in the source; they are usually repeats but may differ in a detail not shown here. Equal entries are not always repeated. Results filed as inconclusive are left out. A structure can be active in one record and inactive in another. Active and inactive are the calls of the source. Rule for the calls, unless noted: active = hit-call score of the fitted dose curve at least 0.9, where 1 is the maximum; inactive = score below 0.9.

Tests used:
[1] = target: Nuclear respiratory factor 1 (Homo sapiens) (UniProt Q16656); assay: ATG_NRF1_CIS: Attagene CIS-FACTORIAL HepG2 Assay for human Nuclear Respiratory Factor 1 (NRF1) Orphan Gene (AID 2282987); conditions: HepG2 NRF1 cis-element reporter, Attagene multiplex; actives raise or lower the signal
In short: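 Cells (HepG2, transient MRTU transfection) are exposed to compound for 24 h, then RNA isolated and reporter mRNA amplified and fluorescently labelled. Fragments are separated by capillary electrophoresis; signal change is fitted bidirectionally relative to DMSO.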

[2] = ATG_NFI_CIS: Attagene CIS-FACTORIAL HepG2 Assay for human Nuclear Factor I (NFI) (AID 2282989); conditions: HepG2 cis-regulatory reporter, NFI response element transcription; actives raise or lower the signal
In short: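 Reporter transcripts were measured by RT-PCR with fluorescent primer extension and capillary electrophoresis 24 h post-treatment. HepG2 cells carried transiently transfected cis-regulated reporter constructs reporting endogenous factor activity; gain or loss fitted against DMSO baseline.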

[3] = target: Myc proto-oncogene protein (Homo sapiens) (UniProt P01106); assay: ATG_Myc_CIS: Attagene CIS-FACTORIAL HepG2 Assay for human Myelocytomatosis (Myc) Proto-Oncogene Transcription Factor (AID 2282990); conditions: HepG2, Attagene cis-reporter transcription factor activity; actives raise or lower the signal
In short: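 Read-out: fluorescent reporter mRNA fragments resolved by capillary electrophoresis after RT-PCR. Human HepG2 liver cells carried transfected cis-element reporter units and were dosed for 24 h. Gain or loss of signal fitted relative to DMSO baseline.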

[4] = ATG_NF_kB_CIS: Attagene CIS-FACTORIAL HepG2 Assay for human Nuclear Factor Kappa B (NF-kB) (AID 2282991); conditions: HepG2 Attagene cis-factorial NF-kB reporter mRNA; actives raise or lower the signal
In short: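 Measures mRNA induction of an NF-kB-responsive cis-element reporter in HepG2 cells transfected with multiple reporter units, sampled 24 h post-dosing; quantified by fluorescence after RT-PCR and capillary electrophoresis, fitted for activation or inhibition against DMSO.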

[5] = ATG_NRF2_ARE_CIS: Attagene CIS-FACTORIAL HepG2 Assay for human Nuclear Factor Erythroid 2 Related Factor 2 (NFR2) response to Antioxidant Response Elements (ARE) (AID 2282992); conditions: HepG2 Attagene ARE/NRF2 reporter, transcription factor activity; actives raise or lower the signal;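 for AC50: reporter mRNA level measured by RT-PCR and capillary electrophoresis fluorescence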
In short: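 Transient MRTU transfection of HepG2; 24 h compound exposure; TriZol RNA, RT with oligo(dT), PCR, 6-FAM primer extension, HpaI cut, CE. Bidirectional fit vs DMSO.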

[6] = ATG_Oct_MLP_CIS: Attagene CIS-FACTORIAL HepG2 Assay for human Octamer-Binding Transcription Factor (Oct) (AID 2282993); conditions: HepG2 Attagene cis-factorial Oct reporter, mRNA; actives raise or lower the signal
In short: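 Readout is reporter transcript level from RT-PCR with fluorescent primer extension and capillary electrophoresis, fitted in both directions against DMSO. Transfected HepG2 reporter units report endogenous factor activity after 24 h dosing.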

[7] = target: Cellular tumor antigen p53 (Homo sapiens) (UniProt P04637); assay: ATG_p53_CIS: Attagene CIS-FACTORIAL HepG2 Assay for human p53 Transcription Factor (AID 2282994); conditions: HepG2 p53 cis-element reporter, Attagene mRNA; actives raise or lower the signal
In short: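 HepG2, transient MRTU transfection (cis promoter elements, endogenous TFs); 24 h dosing; RNA isolation, RT-PCR, 6-FAM primer extension, HpaI digest, CE fluorescence; bidirectional fit vs DMSO.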

[8] = BSK_3C_TissueFactor: BioMAP Diversity Plus: 3C Assay for Tissue Factor Biomarker Activity (AID 2282997); conditions: BioMAP 3C HUVEC, tissue factor biomarker readout; actives raise or lower the signal
In short: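 Values derive from bidirectional curve fitting against DMSO of Tissue Factor ELISA signals, taken 24 h after dosing primary human umbilical vein endothelial cells.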

[9] = BSK_3C_uPAR: BioMAP Diversity Plus: 3C Assay for Urokinase-type plasminogen activator receptor (uPAR) Biomarker Activity (AID 2282998); conditions: BioMAP 3C HUVEC, uPAR biomarker ELISA; actives raise or lower the signal
In short: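 Cell-surface uPAR on HUVEC (3C system) read by ELISA at 24 h post-treatment, with DMSO as baseline and fitting in both directions. Parallel cultures stained with SRB to flag overt cytotoxicity.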

[10] = BSK_3C_VCAM1: BioMAP Diversity Plus: 3C Assay for Vascular cell adhesion molecule 1 (VCAM1) Biomarker Activity (AID 2282999); conditions: BioMAP 3C HUVEC, VCAM1 ELISA, cytokine-stimulated; actives raise or lower the signal
In short: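 Human umbilical vein endothelial cells (3C system), biomarker read by ELISA 24 h after dosing; bidirectional fit against DMSO baseline. Cytotoxicity tracked by SRB total-protein staining in parallel cultures at biomarker time.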

[11] = BSK_4H_Eotaxin3: BioMAP Diversity Plus: 4H Assay for Eotaxin 3 Biomarker Activity (AID 2283000); conditions: primary human endothelial cells (HUVEC); actives raise or lower the signal
In short: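 Endothelial primary cells (human umbilical vein) exposed to compound for 24 h. ELISA detection of Eotaxin-3.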

[12] = target: human Peroxisome Proliferator-activated Receptor alpha (PPARa), PPARA (gene 5465) (UniProt Q07869); assay: ATG_PPARa_TRANS: Attagene TRANS-FACTORIAL HepG2 Assay for human Peroxisome Proliferator-activated Receptor alpha (PPARa) (AID 2283001; active = hit-call score of the fitted dose curve at least 0.9, where 1 is the maximum;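 for AC50: potency for gain of reporter signal over DMSO so agonist or activator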)
In short: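 HepG2 cells transiently transfected with multiplexed GAL4-UAS reporters driven by exogenous chimeric NR-Gal4 proteins; reporter mRNA measured after 24 h dosing. Read-out by RT-PCR, 6-FAM labelling, HpaI digestion and capillary electrophoresis; gain of signal versus DMSO.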

[13] = read-out: Intercellular Adhesion Molecule 1 (ICAM1), ICAM1 (gene 3383); assay: BSK_3C_ICAM1: BioMAP Diversity Plus: 3C Assay for Intercellular Adhesion Molecule 1 (ICAM1) Biomarker Activity (AID 2283003); conditions: primary human endothelial cells (HUVEC); actives raise or lower the signal
In short: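 ICAM-1 levels measured by ELISA after HUVEC cultures in the 3C system had been dosed for 24 h. Gain or loss of signal relative to DMSO was fitted in both directions.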

[14] = target: human Retinoic Acid Receptor beta (RARb), RARB (gene 5915) (UniProt P10826); assay: ATG_RARb_TRANS: Attagene TRANS-FACTORIAL HepG2 Assay for human Retinoic Acid Receptor beta (AID 2283004; active = hit-call score of the fitted dose curve at least 0.9, where 1 is the maximum)
In short: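 HepG2, transient MRTU transfection, NR–Gal4 chimera, 24 h treatment; RT-PCR plus CE fluorescence detection of reporter mRNA; gain of signal vs DMSO.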

[15] = BSK_3C_Proliferation: Cell Proliferation Assessment in the BioMAP Diversity Plus: 3C Assay (AID 2283006); conditions: primary human endothelial cells (HUVEC);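 for AC50: potency may reflect either rise or fall in cell number versus DMSO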
In short: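 Read-out is total protein by SRB absorbance at 560 nm, taken as a proxy for relative cell number. Primary human umbilical vein endothelium cultured below confluence was dosed for 48 h, TCA-fixed and SRB-stained; curves were fitted bidirectionally versus DMSO.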

[16] = target: Peroxisome proliferator-activated receptor gamma (Homo sapiens) (UniProt P37231); assay: ATG_PPARg_TRANS: Attagene TRANS-FACTORIAL HepG2 Assay for human Peroxisome Proliferator-activated Receptor-gamma (PPARg) (AID 2283007; active = hit-call score of the fitted dose curve at least 0.9, where 1 is the maximum)
In short: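 Gain-of-signal endpoint relative to DMSO, derived from reporter mRNA levels quantified by RT-PCR and capillary electrophoresis. Cells were HepG2 transiently expressing a chimeric NR-Gal4 construct with GAL4-UAS reporters, exposed to chemicals for 24 h.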

[17] = target: human Peroxisome Proliferator-activated Receptor delta (PPARd), PPARD (gene 5467) (UniProt Q03181); assay: ATG_PPARd_TRANS: Attagene TRANS-FACTORIAL HepG2 Assay for human Peroxisome Proliferator-activated Receptor delta (PPARd) (AID 2283002; active = hit-call score of the fitted dose curve at least 0.9, where 1 is the maximum)
In short: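 Read-out: reporter mRNA induction, quantified by fluorescent RT-PCR products resolved by capillary electrophoresis. Human HepG2 liver cells carried transiently transfected Gal4-UAS reporter constructs with chimeric NR-Gal4 fusions. Cells were dosed for 24 h; DMSO served as baseline.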

[18] = target: Retinoic acid receptor alpha (Homo sapiens) (UniProt P10276); assay: ATG_RARa_TRANS: Attagene TRANS-FACTORIAL HepG2 Assay for human Retinoic Acid Receptor alpha (RARa) (AID 2283005; active = hit-call score of the fitted dose curve at least 0.9, where 1 is the maximum)
In short: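 HepG2 transiently transfected with multiplex GAL4-UAS reporter units including a human RARa–GAL4 chimera; 24 h compound exposure. Reporter mRNA quantified by RT-PCR, 6-FAM labeling and capillary electrophoresis; gain of signal versus DMSO.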

[19] = target: Nuclear receptor subfamily 1 group I member 2 (Homo sapiens) (UniProt O75469); assay: ATG_PXR_TRANS: Attagene TRANS-FACTORIAL HepG2 Assay for human Pregnane X Receptor (PXR) (AID 2283008; active = hit-call score of the fitted dose curve at least 0.9, where 1 is the maximum)
In short: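 Read-out is fluorescence of labelled reporter cDNA fragments separated by capillary electrophoresis after RT-PCR and HpaI digestion. Source: HepG2 cells carrying PXR-GAL4/UAS reporter constructs, treated 24 h; activity fitted upward relative to DMSO.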

[20] = target: human Retinoic Acid Receptor gamma (RARg), RARG (gene 5916) (UniProt P13631); assay: ATG_RARg_TRANS: Attagene TRANS-FACTORIAL HepG2 Assay for human Retinoic Acid Receptor gamma (RARg) (AID 2283009; active = hit-call score of the fitted dose curve at least 0.9, where 1 is the maximum;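 for AC50: AC50 is for reporter induction above DMSO meaning RARg activation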)
In short: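 Transient transfection of HepG2 with multi-reporter constructs, then 24 h chemical treatment. Total RNA isolated, reverse-transcribed, PCR-amplified, fluorescently labelled and resolved by capillary electrophoresis; activity scored as mRNA induction versus DMSO.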

Measured: AC50

human Peroxisome Proliferator-activated Receptor delta (PPARd), PPARD (gene 5467), sequence (Q03181 whole entry, looked up, the tested form may be a part): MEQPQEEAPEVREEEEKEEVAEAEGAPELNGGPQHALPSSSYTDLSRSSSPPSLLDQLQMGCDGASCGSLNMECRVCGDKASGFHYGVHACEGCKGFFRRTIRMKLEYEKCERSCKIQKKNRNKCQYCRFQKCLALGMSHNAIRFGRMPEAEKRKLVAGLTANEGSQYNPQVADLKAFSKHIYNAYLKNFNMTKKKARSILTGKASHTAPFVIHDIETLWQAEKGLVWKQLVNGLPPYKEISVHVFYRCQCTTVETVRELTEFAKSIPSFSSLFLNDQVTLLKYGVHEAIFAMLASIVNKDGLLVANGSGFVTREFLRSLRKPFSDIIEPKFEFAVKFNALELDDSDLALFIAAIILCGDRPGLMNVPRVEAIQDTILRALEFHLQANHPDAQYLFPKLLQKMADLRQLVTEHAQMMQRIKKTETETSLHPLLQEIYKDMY
human Retinoic Acid Receptor gamma (RARg), RARG (gene 5916), sequence (P13631 whole entry, looked up): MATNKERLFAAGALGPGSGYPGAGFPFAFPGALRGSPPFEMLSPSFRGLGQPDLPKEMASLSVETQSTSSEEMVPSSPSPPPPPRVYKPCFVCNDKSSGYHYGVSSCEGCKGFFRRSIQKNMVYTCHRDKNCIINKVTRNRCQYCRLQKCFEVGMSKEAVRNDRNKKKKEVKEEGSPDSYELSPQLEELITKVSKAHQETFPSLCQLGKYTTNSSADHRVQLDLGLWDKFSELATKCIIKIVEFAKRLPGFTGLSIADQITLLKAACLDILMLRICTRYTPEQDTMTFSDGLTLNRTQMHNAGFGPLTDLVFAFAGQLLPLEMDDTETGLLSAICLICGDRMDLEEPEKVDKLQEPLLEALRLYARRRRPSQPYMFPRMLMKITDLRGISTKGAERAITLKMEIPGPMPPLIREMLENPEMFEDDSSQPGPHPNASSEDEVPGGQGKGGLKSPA
human Retinoic Acid Receptor beta (RARb), RARB (gene 5915), sequence (P10826 whole entry, looked up, the tested form may be a part): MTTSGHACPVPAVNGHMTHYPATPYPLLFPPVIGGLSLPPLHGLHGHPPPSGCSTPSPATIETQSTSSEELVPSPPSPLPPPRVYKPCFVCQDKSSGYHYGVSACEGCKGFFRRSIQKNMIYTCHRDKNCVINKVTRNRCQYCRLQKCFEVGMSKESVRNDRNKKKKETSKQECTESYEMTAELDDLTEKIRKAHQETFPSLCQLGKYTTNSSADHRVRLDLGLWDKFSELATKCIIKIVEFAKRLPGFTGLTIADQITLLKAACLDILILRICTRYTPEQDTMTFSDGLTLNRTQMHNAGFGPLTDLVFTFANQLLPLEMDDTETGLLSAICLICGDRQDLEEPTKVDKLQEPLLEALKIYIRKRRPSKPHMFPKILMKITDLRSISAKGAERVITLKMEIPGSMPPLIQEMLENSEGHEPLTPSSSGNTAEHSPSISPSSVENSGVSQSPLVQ
Peroxisome proliferator-activated receptor gamma (Homo sapiens), sequence (P37231 whole entry, looked up, the tested form may be a part): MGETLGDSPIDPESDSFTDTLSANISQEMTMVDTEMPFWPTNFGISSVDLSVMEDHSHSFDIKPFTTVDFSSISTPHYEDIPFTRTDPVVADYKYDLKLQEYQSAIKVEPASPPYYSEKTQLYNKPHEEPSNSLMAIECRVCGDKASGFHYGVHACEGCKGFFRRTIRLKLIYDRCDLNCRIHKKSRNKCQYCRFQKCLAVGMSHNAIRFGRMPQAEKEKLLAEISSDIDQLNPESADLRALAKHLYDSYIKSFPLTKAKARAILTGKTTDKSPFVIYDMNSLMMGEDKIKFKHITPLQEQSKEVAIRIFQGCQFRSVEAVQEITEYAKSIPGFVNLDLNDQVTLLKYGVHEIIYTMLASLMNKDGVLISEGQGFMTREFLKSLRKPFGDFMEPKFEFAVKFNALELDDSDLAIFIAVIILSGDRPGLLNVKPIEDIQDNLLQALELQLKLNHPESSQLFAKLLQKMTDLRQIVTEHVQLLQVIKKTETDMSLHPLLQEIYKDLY
Nuclear receptor subfamily 1 group I member 2 (Homo sapiens), sequence (O75469 whole entry, looked up, the tested form may be a part): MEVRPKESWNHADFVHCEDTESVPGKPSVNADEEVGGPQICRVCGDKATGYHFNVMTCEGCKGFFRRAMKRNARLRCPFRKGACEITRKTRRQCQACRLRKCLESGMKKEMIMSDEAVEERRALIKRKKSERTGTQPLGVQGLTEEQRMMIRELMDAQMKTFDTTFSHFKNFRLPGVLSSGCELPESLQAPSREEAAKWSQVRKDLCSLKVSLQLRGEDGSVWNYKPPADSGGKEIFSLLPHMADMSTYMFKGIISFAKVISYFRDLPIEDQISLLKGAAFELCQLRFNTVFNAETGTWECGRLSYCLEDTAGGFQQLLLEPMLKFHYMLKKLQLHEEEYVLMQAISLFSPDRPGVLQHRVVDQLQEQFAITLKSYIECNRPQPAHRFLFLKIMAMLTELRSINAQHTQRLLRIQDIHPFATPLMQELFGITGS
human Peroxisome Proliferator-activated Receptor alpha (PPARa), PPARA (gene 5465), sequence (Q07869 whole entry, looked up, the tested form may be a part): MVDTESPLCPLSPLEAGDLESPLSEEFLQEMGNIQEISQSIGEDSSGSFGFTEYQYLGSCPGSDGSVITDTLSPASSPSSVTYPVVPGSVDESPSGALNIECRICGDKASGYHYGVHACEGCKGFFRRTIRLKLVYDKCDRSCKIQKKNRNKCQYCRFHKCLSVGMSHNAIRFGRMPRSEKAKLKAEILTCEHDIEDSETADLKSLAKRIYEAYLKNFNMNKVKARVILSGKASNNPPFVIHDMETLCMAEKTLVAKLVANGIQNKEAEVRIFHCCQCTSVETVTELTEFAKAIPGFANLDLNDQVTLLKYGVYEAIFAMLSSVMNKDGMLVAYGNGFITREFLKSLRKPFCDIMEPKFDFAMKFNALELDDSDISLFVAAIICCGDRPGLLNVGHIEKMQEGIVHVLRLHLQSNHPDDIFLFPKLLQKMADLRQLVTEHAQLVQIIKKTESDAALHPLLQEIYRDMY
Nuclear respiratory factor 1 (Homo sapiens), sequence (Q16656 whole entry, looked up, the tested form may be a part): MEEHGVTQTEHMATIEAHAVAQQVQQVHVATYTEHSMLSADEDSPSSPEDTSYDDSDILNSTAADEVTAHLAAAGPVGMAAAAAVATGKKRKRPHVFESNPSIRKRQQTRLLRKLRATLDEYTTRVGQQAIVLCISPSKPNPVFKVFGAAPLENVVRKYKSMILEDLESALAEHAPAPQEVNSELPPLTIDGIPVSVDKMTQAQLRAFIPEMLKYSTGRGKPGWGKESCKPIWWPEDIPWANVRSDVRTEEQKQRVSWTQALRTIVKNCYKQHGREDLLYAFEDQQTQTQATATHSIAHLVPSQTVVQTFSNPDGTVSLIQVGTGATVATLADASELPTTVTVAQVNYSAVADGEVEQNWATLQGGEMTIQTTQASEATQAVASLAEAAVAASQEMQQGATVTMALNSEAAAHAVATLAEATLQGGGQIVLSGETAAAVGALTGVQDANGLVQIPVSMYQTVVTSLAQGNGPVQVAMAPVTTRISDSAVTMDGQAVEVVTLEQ
Cellular tumor antigen p53 (Homo sapiens), sequence (P04637 whole entry, looked up): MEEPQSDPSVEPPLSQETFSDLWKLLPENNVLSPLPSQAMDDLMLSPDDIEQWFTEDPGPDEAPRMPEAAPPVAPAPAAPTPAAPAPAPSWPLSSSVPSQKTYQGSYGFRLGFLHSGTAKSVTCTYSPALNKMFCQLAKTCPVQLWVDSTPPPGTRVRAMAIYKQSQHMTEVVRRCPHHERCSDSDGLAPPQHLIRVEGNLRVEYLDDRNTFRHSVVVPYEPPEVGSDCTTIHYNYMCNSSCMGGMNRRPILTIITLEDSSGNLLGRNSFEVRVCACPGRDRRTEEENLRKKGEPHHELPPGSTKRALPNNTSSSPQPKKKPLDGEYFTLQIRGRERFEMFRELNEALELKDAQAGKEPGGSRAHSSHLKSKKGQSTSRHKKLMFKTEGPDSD
Retinoic acid receptor alpha (Homo sapiens), sequence (P10276 whole entry, looked up, the tested form may be a part): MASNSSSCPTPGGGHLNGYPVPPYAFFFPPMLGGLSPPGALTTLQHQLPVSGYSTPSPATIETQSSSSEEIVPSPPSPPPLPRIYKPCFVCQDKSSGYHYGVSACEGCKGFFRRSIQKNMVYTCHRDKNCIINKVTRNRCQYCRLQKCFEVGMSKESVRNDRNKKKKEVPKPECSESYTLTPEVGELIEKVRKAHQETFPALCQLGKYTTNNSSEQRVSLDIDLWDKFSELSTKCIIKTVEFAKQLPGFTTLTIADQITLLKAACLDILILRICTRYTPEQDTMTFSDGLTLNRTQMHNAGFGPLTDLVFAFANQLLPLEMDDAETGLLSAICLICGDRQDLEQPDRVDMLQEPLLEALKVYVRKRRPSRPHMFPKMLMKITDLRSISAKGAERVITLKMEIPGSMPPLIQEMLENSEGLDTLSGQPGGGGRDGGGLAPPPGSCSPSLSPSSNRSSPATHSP
Myc proto-oncogene protein (Homo sapiens), sequence (P01106 whole entry, looked up, the tested form may be a part): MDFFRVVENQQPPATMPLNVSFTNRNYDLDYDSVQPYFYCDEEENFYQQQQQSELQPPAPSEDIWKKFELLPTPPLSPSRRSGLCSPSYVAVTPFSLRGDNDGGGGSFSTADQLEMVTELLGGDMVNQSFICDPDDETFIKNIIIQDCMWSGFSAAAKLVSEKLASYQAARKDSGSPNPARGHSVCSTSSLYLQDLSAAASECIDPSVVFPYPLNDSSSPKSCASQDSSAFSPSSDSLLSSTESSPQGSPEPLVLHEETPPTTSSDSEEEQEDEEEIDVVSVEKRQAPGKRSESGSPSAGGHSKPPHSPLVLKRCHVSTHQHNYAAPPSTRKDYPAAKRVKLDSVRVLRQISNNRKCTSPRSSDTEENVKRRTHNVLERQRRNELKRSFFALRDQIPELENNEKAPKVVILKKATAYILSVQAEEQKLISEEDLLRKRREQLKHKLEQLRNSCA

Nn1cnnc1
not listed: [17] | [18] | [19] | [20]
inactive: all other assays above

CCC(C)c1cc([N+](=O)[O-])cc([N+](=O)[O-])c1O (centres undefined)
active: [5] 14.1 µM | [6] 16.4 µM | [10] 8.86 µM | [11] 11.3 µM | [12] 49.6 µM | [15] 8.95 µM | [16] 17.3 µM | [19] 26.9 µM
not listed: [9] | [13] | [14]
inactive: all other assays above

ClC1=C(Cl)[C@]2(Cl)[C@@H]3[C@H]4C[C@H]([C@@H]5O[C@H]45)[C@@H]3[C@@]1(Cl)C2(Cl)Cl
active: [14] 0.859 µM | [15] 8.62 µM | [20] 0.937 µM
not listed: [13] | [17]
inactive: all other assays above

CC(C)C(=O)OCC(C)(C)C(OC(=O)C(C)C)C(C)C (centres undefined)
active: [15] 31.6 µM | [19] 0.483 µM
not listed: [8] | [14] | [16] | [17] | [18] | [20]
inactive: all other assays above

CN(C)CCO
not listed: [8] | [13] | [18]
inactive: all other assays above

CCC(C)(c1ccc(O)cc1)c1ccc(O)cc1
active: [2] 53 µM | [4] 44.8 µM | [5] 20 µM and 15.3 µM and 9.27 µM | [6] 53 µM and 45.7 µM and 9.52 µM | [7] 53.6 µM and 33.4 µM and 45.8 µM | [15] 26.8 µM | [16] 46.1 µM | [19] 2.52 µM [middle of 4 runs]
inactive: [1] | [2] | [3] | [4] | [5] | [6] | [7] | [8] | [10] | [11] | [12] | [13] | [16]

O=S(=O)(O)C(F)(F)C(F)(F)C(F)(F)C(F)(F)C(F)(F)C(F)(F)F
active: [5] 132 µM [middle of 4 runs] | [16] 32.5 µM and 79.5 µM and 61.7 µM
not listed: [9] | [12] | [13] | [14] | [18] | [20]
inactive: all other assays above

COS(=O)(=O)OC
not listed: [13] | [14] | [16] | [18] | [19] | [20]
inactive: all other assays above

CC(C)(c1ccccc1)c1ccc(O)cc1
inactive: [1] | [2] | [3] | [4] | [6] | [7] | [12] | [17] | [14] | [18] | [16] | [20]
active: [2] 49.6 µM | [3] 33.4 µM | [4] 53.1 µM and 50.4 µM | [5] 33.4 µM and 45.2 µM and 22.5 µM | [6] 54.7 µM and 33.4 µM | [7] 57 µM | [9] 31.1 µM | [10] 32.9 µM | [11] 35.3 µM | [16] 18.3 µM | [19] 2.93 µM [middle of 4 runs]

Clc1ccc(Cl)cc1
not listed: [9] | [18]
inactive: all other assays above

c1ccc(-c2ccccc2)cc1
active: [7] 197 µM
not listed: [8] | [13] | [14] | [16] | [18] | [20]
inactive: all other assays above

Cc1cccc([N+](=O)[O-])c1
not listed: [9] | [12] | [13] | [16] | [17] | [18] | [19]
inactive: all other assays above
